The values that follow come from PubChem BioAssay AID1508600 (Functional Genomics Laboratory (NCATS/FGL), 2020).

Hit rate of the full screen: of about 53,000 sequences, about 3,700 (7%) were called active. The full list was thinned out, with actives kept by preference. Values without a mark were called inactive.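 Rule for the calls: active = gene knockdowns whose robust z-score for IL-1 alpha signal is at least 2 or at most -2, so actives lie on both sides; inactive = the rest.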

This experiment in a line: Components of the Cytosolic LPS Sensing Pathway: Gene Identification via Genome-wide siRNA Screen.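 Note: robust z of the log signal after scaling to non-targeting control siRNA wells of the plate.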 As to conditions: RAW264.7 macrophages, IL-1a HTRF, actives lie on both sides, screened at 100 nM (by protocol), cells primed 5 h with Pam3CSK4 first. The essentials: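 Mouse macrophage line RAW264.7 is transfected with siRNA (100 nM final), grown 48h, primed with TLR ligand Pam3CSK4 5 h and given intracellular LipidA 24 h. IL-1a in supernatant is read by HTRF and viability by luminescence.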
For orientation: In TR-FRET formats the signal depends on donor and acceptor labels being close together.
With GCUUAUCAUCUCCAGACAGTT against Svop, the z-score was -0.144.

Turning to CCGGUUUCAAAUUGCCACUTT against Psmb4, the z-score was -2.73 (active).

On to GGGUAUAGAGUCAAUCUGATT against Gfm2, for which the z-score is -0.381.

GGUAUGCAUGAACAUAAUGTT against Prl7c1: the z-score is 0.788.

As for UCUGUGGACCAGGAUUUGGTT against Pcsk1n, the z-score was -2.8 (active).

Take GGAGGUUCAACAUGAAAAUTT against Lingo2: the z-score is -0.253.

Take GGAAACACUUGAACAAAGATT against Tph2: the z-score was 0.518.

In the case of GGAAAAGGGUCGUGCCUGUTT against Gm9991, the z-score was -0.07.

With GGAGCUCCUACCAAGACUUTT against Klhl38, the z-score is 1.07.

Regarding GGAUGGAGAGAACUACUUATT against Gltpd2, the z-score was 0.999.

Take GAGAGGGCAUAAUGGUUUUTT against H3c3: the z-score was 4.58 (active).

Consider GGAACAUCUACAUUGUGGCTT against Tspan14, for which the z-score was 0.402.

Consider GGUGUUUGAUAGGUAUCUUTT against Ptpa, for which the z-score is -1.12.

As for GCUAGCAGAGAUACAAUGUTT against Rasal3, the z-score was 3 (active).

Regarding GCUUUUGAAUGUGUGGACUTT against Ugt2b37, the z-score was -0.938.

With GGGCAAGAACAACUCACUUTT against 4933404G15Rik, the z-score is -2.93 (active).

For CCUCACUGUGGUAACAUUATT against Olfr452, the z-score is 1.84.

For GGAAUUAAAGAGGAACUCCTT against Adamts20, the z-score is 0.172.

Regarding GGACUUCACAAGACUUCAATT against Nfam1, the z-score was 2.06 (active).

On to GGUGUCUGACUUUAAGAAGTT against Foxred1, for which the z-score is -0.247.

As to GGAAAUGCUGCCAUUGUUATT against Aldh3a2, the z-score is 0.333.

Turning to GGCUGACAGUAACAAGUGGTT against Fignl1, the z-score was 3.72 (active).

On to GCUACAGGGAAAAAGUUCCTT against Olfr994, for which the z-score is 0.383.

As for CCAUACCAAUGAAUGCCUCTT against Fas, the z-score was -1.4.

GCGUAUGUACCGAUGGCAGTT against Mocs2: the z-score was 0.871.

Consider CGAGAAUACCAAACUCGUGTT against Usp17ld, for which the z-score was -0.255.

In the case of CGAGCCUCUGUGAUAUCCATT against Cst11, the z-score was -2.69 (active).

On to GCUAGGGAUUUACCUCUUCTT against Gpr65, for which the z-score is 0.743.

Regarding GGGAAACUCAAACUGAUUGTT against 9930104L06Rik, the z-score was 0.0417.

In the case of CCUGCGCUUCUGACUAUCUTT against Dcbld1, the z-score was 0.18.

For the sequence GGCCUUGUAUGAAUUAUUUTT against Sqle, the z-score was 2.18 (active).

As to GCCGCUAUCGUCUUUAUCATT against Ptk7, the z-score is 0.00632.

For the sequence GAUUUAGCUUGGUGAACCGTT against Thoc6, the z-score is 0.754.

For the sequence GGGACACAGCUAAAAGCUUTT against Fam20b, the z-score is 0.146.

Turning to GGAGAAUUGUUUUUACCAGTT against Bbox1, the z-score was 0.13.

As to GCCUGAAGAGAGUCUUAUCTT against Bnip5, the z-score is 1.09.

Consider CCAGUCACUAUUUGAGUGUTT against Erg, for which the z-score was 1.9.

Regarding GCUUGAUCAACAAGUGGAGTT against Nup62, the z-score was -2.13 (active).

For the sequence GGUCUAUCUGAAGAACAGUTT against Xpo5, the z-score was 1.02.

Regarding GGACAAAGAUGAAUAUGUGTT against Spag6l, the z-score is -0.34.

Turning to GGAAACCUCCGAAAGGCAUTT against Rcor1, the z-score is -0.0503.

With GCUCUACCUUCGCUGGAAATT against Slc7a6, the z-score was 2.17 (active).

With GGAAAGAAAUGAAUCAGUATT against Rnf216, the z-score is 0.882.

For the sequence CGAUGCAAAAAGAAUAGACTT against Mark1, the z-score was 0.673.

As for GGCCAGAAGAUCUUCACCATT against Furin, the z-score is 0.449.

Turning to UUCGCUCUUGGUCCCUUCATT against Olfr1322, the z-score was 1.06.

Consider GGAUAAGGAGAUGAAUUCCTT against Aard, for which the z-score was 1.01.

As to GCACCGACCACCAAAUCUATT against Prol1, the z-score is 0.65.

As for GCUUCGUGGCUUUUUAUGATT against Dlgap3, the z-score is -0.788.

Take GGCCUUGCACUUCAGUUUCTT against Mfsd4b1: the z-score is -0.436.

With GGCAGAAAUUUGGAUACCATT against Plekha4, the z-score was 2.1 (active).

As to GCUGACUCCGUGUUUUUAATT against Arhgef18, the z-score was -0.539.

Take GGAGAGAUGGUAUUGUUGGTT against Olfr1298: the z-score is -0.0094.

As for GGAGAAUAAGCAAAUCCUUTT against Cfap20dc, the z-score was -0.937.

Regarding GGUUAUGAUGGGACUUCUCTT against Tmem37, the z-score was -1.34.

In the case of GGAUGAGGAGAUAAAGUCUTT against Misp, the z-score is -0.981.

With CCACCAGGGAUCGUUAUAATT against Phyh, the z-score was 2.25 (active).

Take GGUGAUCGAGGAGAGUCUATT against Oaf: the z-score is -0.737.

Regarding GGGAAUACAUUUUAUCUUCTT against Cpox, the z-score was -0.16.

As for GGACUACCAGUUUUACAUCTT against Ssr1, the z-score was 1.25.

As for CCUAGUACUUCGAAGAAAGTT against Tmem255a, the z-score is -2.62 (active).

In the case of GGCUGUGAAUCUGAAGAGCTT against Chrna6, the z-score was 0.241.

GGAAGACAUAUUUCAACAGTT against Ehhadh: the z-score is -1.37.

Consider GGAAGAUGGGCUAUUUCAUTT against Gabra6, for which the z-score is 0.545.

With GCUAUGAAAGAGGGAAGCUTT against Cyp2c54, the z-score is 0.164.

Regarding CCGCUUUCGGCAAGUAUGGTT against Rbmxl2, the z-score was 1.64.

As for GGAUCAAACAAAUCAUCAATT against Plscr4, the z-score was -0.895.

For the sequence GGUGAUGUAUUAUUAUCCATT against Defb12, the z-score is 0.277.

In the case of GGAAACAAGAUUACAUCAATT against Adamts2, the z-score was 2.04 (active).
